NLRP3 yeast inh: NALP3 inflammasome inhibitors in reconstituted yeast, primary screen, luminescence, uHTS; Yeast reconstituted NLRP3/ASC/caspase-1, beta-gal luminescence, 24 h; inhibition, % at 10 µM; hit rate 0.39% among 330,000;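 active = inhibition of 50% or more; inactive = inhibition below 50%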
PfHsp90 set2: growth inhibition of PfHsp90-expressing yeast, primary screen, antimalarial PfHsp90 inhibitor project, S. cerevisiae, BacTiter-Glo luminescence, single point, set 2; inhibition, % at 9.4 µM; BacTiter-Glo ATP, 48 h; yeast lacking PDR1 and PDR3 efflux regulators; AID 504621, 2011; hit rate 0.32% among 310,000;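 active = every replicate shows inhibition above about 80%, whatever the replicate mean, limit read from the data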
TIM10 inh: growth inhibitors of isogenic TIM10 control yeast, primary screen, counter-screen for tim10-1 yeast inhibitor project, luminescence, uHTS; inhibition, % at 10 µM; hit rate 1.4% among 330,000; AID 463195, 2010; S. cerevisiae TIM10 strain growth, BacTiter-Glo luminescence, 24 h;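 active = inhibition of 40% or more at the single tested concentration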;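 note: wild-type TIM10 isogenic control strain grown at permissive 25 °C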
tim23-1 inh: growth inhibitors of tim23-1 mutant yeast, primary screen, luminescence, uHTS; inhibition, % at 20 µM; hit rate 1.3% among 330,000; AID 463212, 2010; S. cerevisiae tim23-1 growth, BacTiter-Glo luminescence, 24 h;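 active = growth inhibition of the mutant yeast at or above 50%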;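 note: temperature-sensitive mutant grown at 25 °C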
SKKanGAS inh: S. pyogenes SKKanGAS growth inhibitors in kanamycin, primary screen, streptokinase expression inhibitor project, SKKanGAS strain, BacTiter-Glo luminescence; inhibition, % at 7.5 µM; hit rate 1.3% among 300,000; 6 h;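 active = mean replicate score, as percent of positive control median, at least 50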;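 note: strain carries kanamycin resistance gene driven by streptokinase promoter and grows in 40 µg/ml kanamycin; loss of luminescence reflects streptokinase promoter inhibition or plain growth inhibition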
tim10-1 inh: growth inhibitors of tim10-1 mutant yeast, primary screen, luminescence, uHTS; S. cerevisiae tim10-1 ts strain growth, BacTiter-Glo, 24 h; inhibition, % at 20 µM; hit rate 2.2% among 330,000;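 active = inhibition of at least 40%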;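 note: mutant grown at 25 °C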
TIM10 conf: growth inhibitors of wild-type TIM10 yeast, confirmation, counter-screen for tim10-1 synthetic lethality project, single concentration, luminescence, S. cerevisiae. shares compounds with TIM10 inh. S. cerevisiae tim10 strain growth, BacTiter-Glo luminescence, 24 h. inhibition, % at 10 µM. hit rate 63% among 4,600;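 active = inhibition of yeast growth at or above a set limit in either of two replicates at 10 µM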; note: this counterscreen used the strain with wild-type TIM10
A number is an active result; i = inactive; nt = not tested or not shown. This is a sample that favours compounds with a hit; in the whole collection about 4.6% have one here.

SMILES	NLRP3 yeast inh	PfHsp90 set2	TIM10 inh	tim23-1 inh	SKKanGAS inh	tim10-1 inh	TIM10 conf
CCn1ncc(Br)c1C(=O)Nc1ccc(C(=O)OC(C)C)cc1	i	i	44	i	i	i	i
Cc1cccc2nc(-c3ccccc3)nc(N3CCC(O)(c4ccc(Cl)cc4)CC3)c12	i	i	43	i	i	i	55
O=c1[nH]c2ccc(Cl)cc2c(-c2ccccc2)c1SC(=S)N1CCCCC1	i	i	40.4	i	66.4	i	i
COc1ccc(CC(=O)NCC2CCCN(Cc3ccc(OC(F)(F)F)cc3)C2)cc1 (stereo not given)	i	i	98	i	i	i	i
O=C(COc1cccc(OC(F)F)c1)Nc1ccc(SC(F)F)cc1	i	i	50	i	i	i	39
O=C(Nc1ccc(Cl)c([N+](=O)[O-])c1)C(Sc1ccccc1)c1ccccc1 (stereo not given)	i	i	42	i	i	i	43
COc1cc(C(=O)N/N=C/c2ccc(OC)c(CN3CCN(c4ccc(F)cc4)CC3)c2)ccc1O	i	i	i	i	i	i	nt
CC(C)Cn1[nH]c2c3c(ccc2c1=O)C(=O)c1ccccc1C3=O	i	i	58	i	i	i	49
CCc1ccc2c(c1)C(=O)c1ccccc1C2=O	i	i	i	i	i	i	nt
CC(=O)n1cc(/C=N/NC(=O)c2ccc([N+](=O)[O-])cc2)c2ccccc21	i	i	i	i	i	i	nt
CCOC(=O)c1ccc(S(=O)(=O)n2c(CN3CCCCC3)nc3ccccc32)cc1	i	i	50.2	i	i	i	i
CC(C)c1nc(N2CCN(C(=O)c3ccccc3)CC2)c(C#N)c2c1COC(C)(C)C2	i	i	i	i	i	i	nt
Cn1c(=O)c(C(=O)NCCO)c(O)c2ccccc21	i	i	i	i	i	i	nt
COc1ccc(CNC(=S)N/N=C/c2ccc(OC)c(OC)c2)cc1	i	i	40	i	i	i	i
Brc1ccc2[nH]c3c(N4CCc5ccccc5C4)ncnc3c2c1	i	nt	43	i	86	i	i
Cc1ccc(C)c(-c2cc(C(=O)Nc3nccs3)c3ccccc3n2)c1	i	i	47	i	i	i	42
Cc1cc(N=Cc2c(O)n(-c3ccc4c(c3)OCO4)c(=O)c3ccccc23)ccn1	i	i	53	i	i	i	36
C=CCNc1nc2ccccc2nc1NS(=O)(=O)c1ccc(F)cc1	i	i	i	i	i	i	nt
CCc1nc(C)cn1S(=O)(=O)c1ccc(Br)cc1	i	i	i	i	i	i	nt
Cc1cccc(Oc2coc3cc(OC(=O)c4cncc(Br)c4)ccc3c2=O)c1	i	i	i	i	i	i	nt
O=C(CNc1ccc2ccccc2c1)N/N=C/c1ccc(C(=O)O)cc1	i	i	i	i	i	i	nt
COc1ccc(/C=N/NC(=O)c2ccoc2C)cc1COc1ccc(Cl)cc1	i	i	50.6	i	i	i	i
CSc1cnn(-c2ccccc2)c(=O)c1SC	i	i	i	i	i	i	nt
Cc1ccccc1NS(=O)(=O)c1ccc(C(=O)N(C)CC(=O)Nc2ccccc2Br)cc1	i	nt	i	i	nt	i	nt
COc1c(Cl)cc(Cl)cc1C(=O)Nc1ccc(NC(C)=O)cc1	i	i	i	i	i	i	nt
SMILES	NLRP3 yeast inh	PfHsp90 set2	TIM10 inh	tim23-1 inh	SKKanGAS inh	tim10-1 inh	TIM10 conf
CCCCN1CC(=O)N2[C@H](c3ccc(Cl)cc3)[C@@H]3C(=O)N(CC)C(=O)[C@@H]3[C@]2(C)C1=O	i	i	53	i	i	i	i
CC1=NOC(=O)/C1=C/c1ccc(N(C)C)cc1	i	nt	i	i	i	i	nt
Cc1cccc(-n2c(C)cc(C)c(C#N)c2=O)c1	i	i	i	i	i	i	nt
COC(=O)C1C2C=CC3(CN(c4cccc(C)c4)C(=O)C13)O2 (stereo not given)	i	i	94	i	i	i	i
COc1ccc(C(=O)Nc2ccccc2C(=O)Nc2cc(C)ccn2)cc1	i	i	43.0	i	i	i	44.5
CC(C)CC(=O)NC(=S)Nc1ccc(NC(=O)c2cccs2)cc1	i	i	51	i	i	i	i
O=C(CCC(=O)Nc1cccnc1)Nc1cccnc1	i	i	i	i	i	i	nt
CCc1ccccc1NC(=S)N(Cc1cccs1)C1CCCC1	i	i	40	i	i	i	i
CCN1/C(=C\C=C(C(C)=O)C(C)=O)Sc2ccccc21	i	i	i	i	i	i	nt
Cc1cc(C)c2c(n1)SCC(=O)N2CC(=O)Nc1ccccc1Cl	i	i	i	i	i	i	nt
COC(=O)c1cnc(NNS(=O)(=O)c2ccc(C(F)(F)F)cc2)nc1C(F)(F)F	i	i	i	i	i	i	nt
Cc1ccc(CC(=O)OCC(=O)NC2CCCC(C)C2C)cc1C (stereo not given)	i	i	50	i	i	i	i
CC(C)(C)OC(=O)N[C@@H](C(=O)OC(C)(C)C)c1ccc2c(c1)OCO2	i	i	i	i	nt	i	nt
CCCCOC(=O)n1c(=S)oc2cc(Cl)ccc21	i	i	74	i	i	i	i
CCn1c(=O)c(C(=O)NCc2cccnc2)c(O)c2ccccc21	i	nt	44	i	i	i	33
COc1ccc(NC(=S)NCCSc2ccc(C)cc2)c(OC)c1	i	i	45.8	i	i	i	i
Cc1cc(NC(=O)c2ccccc2)sc1C	i	i	52	i	i	i	42
Cc1cc(=O)oc2cc(OCC(=O)Nc3ccc(N4CCC(C)CC4)cc3)ccc12	i	i	i	i	i	i	nt
FC(F)(F)c1cccc(NC(=S)NCc2ccccc2)c1	i	i	47	i	i	i	49
Nc1ccc(S(=O)(=O)NC2(C(F)(F)F)NC(=O)N(c3ccccc3F)C2=O)cc1 (stereo not given)	i	i	i	i	i	i	nt
CN(C)NC(=S)NC(=O)C12CC3CC(CC(C3)C1)C2	i	i	i	i	i	i	nt
COCCCN1C(=O)N(c2ccc(F)cc2)C(=O)C1CC(=O)Nc1ccc(OC)cc1 (stereo not given)	i	i	i	i	i	i	nt
